Sampled rows, rich in hits. Any-hit rate of the full collection: about 7.5%.
NPC1 prom act – NPC1 promoter activation; Huh7 NPC1 promoter luciferase reporter, 24 h; Potency, µM (titrated, usually from 9.22 µM), actives largely listed as activators; 320,000 compounds, 2.4% hits; further: nearly all actives have a fitted effect of over 60% in size
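Stably transfected Huh7 (NPC1 promoter→luciferase), 1500 cells/well in Opti-MEM + 10% FBS, 2 h settle, then compound 24 h at 37 °C. Luminescence after 10 min with Amplite reagent.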
SMN2 splice enh – SMN2 splice variant enhancement. Potency, µM (highest dose often 46.1 µM), most hits filed as activators. 210,000 compounds, 2.8% hits. AID 1458. HEK293 SMN2-luciferase splicing reporter, luminescence, 30-36 h; further: nearly all actives have a fitted effect of over 55% in size
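qHTS luciferase splicing reporter: luminescence rises when SMN2 exon 7 is included in transfected HEK293 cells. Compound exposure lasted 30-36 h at 37C, with 4.5 mM final sodium butyrate as control, followed by a ONE-Glo read.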
FLuc counter – counter-screen for miR-21 project: firefly luciferase inhibitors or activators; purified FLuc, Km substrates, luminescence inhibition; Potency, µM (doses to about 57.5 µM), actives largely listed as inhibitors; 360,000 compounds, 6.9% hits; further: nearly all actives have a fitted effect of over 55% in size
Target sequence (P08659 whole entry, looked up): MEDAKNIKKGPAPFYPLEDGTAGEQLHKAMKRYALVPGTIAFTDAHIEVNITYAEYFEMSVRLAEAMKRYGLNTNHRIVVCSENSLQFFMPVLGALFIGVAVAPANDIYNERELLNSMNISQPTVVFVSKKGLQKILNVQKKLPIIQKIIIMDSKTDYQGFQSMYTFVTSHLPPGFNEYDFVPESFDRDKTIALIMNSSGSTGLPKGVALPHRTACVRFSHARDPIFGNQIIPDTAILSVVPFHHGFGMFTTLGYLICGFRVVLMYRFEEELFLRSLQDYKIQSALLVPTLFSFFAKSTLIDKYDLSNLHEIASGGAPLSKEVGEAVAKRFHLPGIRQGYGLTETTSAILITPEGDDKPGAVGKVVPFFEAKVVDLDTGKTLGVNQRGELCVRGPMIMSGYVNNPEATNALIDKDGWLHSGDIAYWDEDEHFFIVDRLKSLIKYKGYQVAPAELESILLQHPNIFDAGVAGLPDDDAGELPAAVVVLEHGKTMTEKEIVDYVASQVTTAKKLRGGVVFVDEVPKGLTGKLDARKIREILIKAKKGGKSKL
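Purified P. pyralis luciferase (10nM final) with 10uM D-luciferin and 10uM ATP (Km levels) in 50mM Tris acetate pH 7.5, 10mM Mg acetate, 0.01% Tween-20, 0.05% BSA; qHTS 6-point titration, ~60 µM downward; luminescence read.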
ELG1 genotox – induces genotoxicity in HEK293T cells with luciferase-tagged ELG1; HEK293T ELG1-luciferase reporter, luminescence, 16 h; 330,000 compounds, 1.3% hits; Potency, µM (titrated, usually from 46 µM), actives largely listed as activators; further: nearly all actives have a fitted effect of over 60% in size
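16 hr compound incubation (37 °C, 5% CO2) of HEK293T cells carrying luciferase-tagged ELG1; luciferase then measured by ONE-Glo luminescence after 30 min at RT.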
Rab9 promoter act – Rab9 promoter activation | Huh7 Rab9 promoter-luciferase reporter, luminescence, 24 h | Potency, µM (titrated, usually from 9.22 µM), hits mostly activators | 320,000 compounds, 2.8% hits; further: nearly all actives have a fitted effect of over 60% in size
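Quantitative HTS format; Huh7 Rab9-luciferase reporter cells (1500/well) receive compound 2 h post-plating, incubate 24 h at 37 °C, then get luciferase reagent for 10 min before luminescence reading.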
Numbers stand for hits; – = inactive; ? = inconclusive; · = no result shown; [ ] = dose if it differs, or a comment. The call rests on the fitted dose curve; in most records, active means well fitted curve in the direction sought with a large enough effect; inconclusive means small, poorly fitted or top-dose-only effect, or another doubt; inactive means no such curve, though single readings can be large; an effect the other way counts as inactive or inconclusive.

SMILES	NPC1 prom act	SMN2 splice enh	FLuc counter	ELG1 genotox	Rab9 promoter act
CCc1cc(=O)oc2c(C)c(OC(C)C(=O)N3CCC[C@@H]3C(=O)O)ccc12 (stereo not given in full)	–	·	–	–	–
CCC1CCCCN1C(=O)CSc1nnc(-c2ccc(Cl)cc2)o1 (stereo not given)	–	–	–	–	–
CNC(=O)/C(C#N)=C/c1ccc(-c2ccc(OC)cc2[N+](=O)[O-])o1	–	15.8µM	?	–	?
COc1cccc(Nc2nc(-c3sc(NC(=O)CC(C)C)nc3C)cs2)c1	–	–	?	–	–
CC1CC(C)CN(C(=O)CNS(=O)(=O)c2cccs2)C1 (stereo not given)	–	·	–	–	–
CN1C(=O)C(CC(=O)NCCc2ccccc2)N(NC(=O)c2cccc(F)c2)C1=S (stereo not given)	–	·	–	–	–
CCNC(=S)N1CCN(c2nc(-c3cccc(OC)c3)cs2)CC1	–	·	19µM	–	–
CN(c1ccccc1)S(=O)(=O)c1nnc(NC(=O)c2ccco2)s1	–	·	–	–	–
CCN(CC)S(=O)(=O)c1ccc(C)c(C(=O)Oc2cccc(-c3cnc4ccccc4n3)c2)c1	?	18µM	–	–	?
Cc1nn(-c2ccc(S(=O)(=O)O)cc2)c(O)c1N=Nc1ccc(-c2ccc(N=Nc3ccc4c(S(=O)(=O)O)cc(S(=O)(=O)O)c(N)c4c3O)c(O)c2)cc1O.[Cu].[Cu]	·	–[9.22 µM]	·	·	·
COc1ccc(N/N=C(\C#N)C(=N)N2CCCCC2)cc1	2µM	·	4.78µM	?	2.51µM
CC(C)C(=O)Nc1ccc2nn(-c3ccccc3)nc2c1	0.22µM	7.9µM	0.67µM	1.2µM	0.14µM
CCOC(=O)CSc1nnc(NC(=O)c2cccc([N+](=O)[O-])c2C)s1	–	–	?	–	–
Cc1ccc(C(=O)NNC(=O)c2ccc(S(=O)(=O)N(C)c3ccccc3)cc2)cc1	–	·	–	–	–
COc1cc2c(cc1NC(=O)C(C)OC(=O)C1CC(=O)N(Cc3ccco3)C1)oc1ccccc12 (stereo not given)	?	–	?	20.6µM	?
C=CCn1c(N)nc2ccccc21	–	–	–	–	–
COc1ccc(C(=O)Nc2nc3ccc(OC)cc3s2)cc1	2.51µM	·	1.69µM	?	?
CC1CCc2c(sc3ncnc(NS(=O)(=O)c4cccs4)c23)C1 (stereo not given)	–	–	15µM	–	–
COc1ccc(-n2ncc3c(NC(C)(C)CO)ncnc32)cc1	·	·	4.8µM	·	·
Cc1nn(CC(=O)Nc2ccc(N3CCOCC3)cc2)c(C)c1[N+](=O)[O-]	·	·	·	–	·
CCc1ccc(-c2nc(SCC(=O)NC3CCS(=O)(=O)C3)n[nH]2)cc1 (stereo not given)	–	·	5.4µM	?	–
COCCN(C(=O)COC(=O)/C=C/c1nc2ccccc2s1)c1c(N)n(Cc2ccccc2)c(=O)[nH]c1=O	–	·	21µM	–	–
CCN(CC)C(=O)COc1ccc2oc(-c3ccco3)cc(=O)c2c1	–	·	15µM	–	–
CCN1C/C(=C\c2cccc([N+](=O)[O-])c2)C(=O)/C(=C/c2cccc([N+](=O)[O-])c2)C1	–	–	–	–	–
Cc1nc(N)nc(N/N=C/c2c(F)cccc2Cl)n1	–	·	?	–	–
SMILES	NPC1 prom act	SMN2 splice enh	FLuc counter	ELG1 genotox	Rab9 promoter act
COc1cc(NC(=O)c2cccs2)ccc1NC(=O)c1ccco1	–	11µM	?	18µM	?
COc1cc(C(=O)Nc2nnc(SCC(=O)NCC3CCCO3)s2)cc(OC)c1OC (stereo not given)	–	·	–	–	–
Oc1ccccc1/C=N/NC(=S)NC1CC2CCC1C2 (stereo not given)	2µM	·	27µM	–	2.8µM
O=C(Nc1cccc(S(=O)(=O)NC2=NCCC2)c1)c1cc(-c2ccco2)nc2ccccc12	–	·	?	–	–
CC1Sc2ccc(C(=O)Nc3ncccc3O)cc2NC1=O (stereo not given)	1.26µM	·	7.57µM	?	0.891µM
c1ccc(SCCOCCn2cncn2)cc1	–	–	–	–	–
NC(=O)c1c(/N=C/c2cccs2)sc2c1CCCC2	1.26µM	·	12µM	–	?
Cc1ccc(C(=O)Nc2ccc(S(=O)(=O)NC3=NCCCCC3)cc2)c(C)c1	–	·	12µM	–	–
COc1ccc(OCc2cc(C(=O)NC(C)Cc3cccnc3)no2)c(Cl)c1 (stereo not given)	–	·	13µM	–	–
CCOc1ccc(Cc2nc(N)nc(N)n2)cc1	–	–	–	–	–
COc1ccc(N=C(C)C2=C(O)c3ccccc3C2=O)cc1	0.708µM	5.01µM	0.953µM	2.59µM	0.447µM
O=C(Nc1ccncc1)c1ccccc1Cl	–	·	–	–	–
CN(CC(=O)NC(c1ccccc1)c1ccccc1)Cc1nc2ccccc2c(=O)[nH]1	–	–	–	–	–
CSc1ccccc1-c1nnc(-c2ccccc2)o1	–	11µM	3.4µM	?	3.2µM
CCN(c1ccc(OC)cc1)S(=O)(=O)c1ccc2[nH]c(=O)ccc2c1	·	·	5.36µM	·	·
COc1cc(NC(=S)Nc2ccccn2)cc(OC)c1	–	–	9.5µM	–	–
CCOc1ccc(OCc2ccc(C(=O)NN)o2)cc1	0.4µM	·	?	?	?
COc1ccc(Nc2nc(C)cc(C)n2)cc1Cl	?	·	19µM	?	?
CCO[C@@H]1OC(C(=O)NC2CC2)=C[C@H](C2CC2)[C@H]1CCCO	–	·	–	–	–
CC(C)NC(=O)c1ccccc1NC(=O)/C=C/c1cccc([N+](=O)[O-])c1	–	–	–	–	–
CC1Sc2ccc(C(=O)Nc3cc(S(C)(=O)=O)ccc3Cl)cc2NC1=O (stereo not given)	–	·	–	?	–
Cc1ccc(NC(=O)C2CC2c2ccccc2)c([N+](=O)[O-])c1 (stereo not given)	?	·	19µM	?	–
CC(C)CN(CC(C)C)C(=O)C1CCCN(S(=O)(=O)c2ccc3c(c2)oc(=O)n3C)C1 (stereo not given)	·	–	–	·	·
Nc1sc(-c2ccccc2)c(Cc2ccccc2)c1C(=O)O	–	–	17µM	–	–
Cc1cc(N/C=C/C(=O)c2ccccc2)ccc1Br	?	·	0.48µM	?	3.2µM
SMILES	NPC1 prom act	SMN2 splice enh	FLuc counter	ELG1 genotox	Rab9 promoter act
CC(O)/C=C/c1ccc2ccccc2n1 (stereo not given)	–	16µM	17µM	–	–
CCOc1ccc(C2=Nc3ccc(Br)cc3C(c3ccc(N4CCOCC4)cc3)=NN2)cc1	?	?	24µM	?	?
CCn1nc(C)c(CNC(=O)CC2C(=O)NCCN2Cc2ccc(C)o2)c1C (stereo not given)	–	–	–	–	–
O=C(Nc1ccccc1)Nc1nnc(-c2cccs2)s1	?	?	–	–	?
Cc1ccc(NCc2nnc3n2CCCCC3)c(C)c1	–	–	–	–	–
O=C(/C=C/c1ccco1)Nc1ccccn1	?	8.9µM	6.7µM	8.2µM	?
C=C(C)CNC(=S)Nc1cccc(S(=O)(=O)NC2=NCCC2)c1	–	–	–	–	–
O=C(/C=C/c1ccc2c(c1)OCCCO2)c1ccccc1O	3.16µM	?	0.269µM	16.4µM	1.78µM
CSc1sc(C(=O)NN)c2c1C1(CCC2)SCCS1	–	·	–	–	–

Screening data from PubChem BioAssay.
